This is part of a sample that, as a whole, favours compounds with a hit. Of some 83,000 tested, about 20% had one in any assay.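 In brief: 96-well plates, 48 h treatment, single concentration, percent growth endpoint.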 Activity calls are given as the source filed them. The calls were made as follows: active = growth percent below 10; inactive = the rest.
Legend:
Experiment in all cases: NCI-60 one-dose screen, 48 h (100 = growth as untreated, 0 = no growth, -100 = all killed)
Conditions in all cases: 10 µM unless noted
T-47D breast = tested on: T-47D breast
BT-549 breast = tested on: BT-549 breast
MDA-MB-435 melanoma = tested on: MDA-MB-435 melanoma
SW-620 colon = tested on: SW-620 colon
MCF7 breast = tested on: MCF7 breast
HCT-116 colon = tested on: HCT-116 colon
HCC-2998 colon = tested on: HCC-2998 colon
KM12 colon = tested on: KM12 colon

Measured: growth

CCOc1ccc(NC(=O)c2ccccc2-c2ccccc2C(=O)O)cc1
inactive: T-47D breast 103% | BT-549 breast 108% | MDA-MB-435 melanoma 104% | SW-620 colon 107% | MCF7 breast 97.4% | HCT-116 colon 103% | HCC-2998 colon 103% | KM12 colon 110%

O=C1NC(c2ccc(Cl)c(Cl)c2)=C/C1=C\c1ccccc1
inactive: T-47D breast 12.5% | BT-549 breast 86.2% | MDA-MB-435 melanoma 86.6% | SW-620 colon 56.8% | MCF7 breast 63.1% | HCT-116 colon 26.5% | HCC-2998 colon 103% | KM12 colon 89.2%

COc1ccc2nc(-c3cc(-c4cc(OC)c(OC)c(OC)c4)n[nH]3)[nH]c2c1
active: T-47D breast -31.2% | BT-549 breast 3.56% | MDA-MB-435 melanoma -25.4% | MCF7 breast -6.38% | KM12 colon -30%
inactive: SW-620 colon 21% | HCT-116 colon 12.7% | HCC-2998 colon 49.6%

CN(C)c1cccc2[nH]c(-c3[nH]ncc3Nc3ccnc(N)n3)nc12
active: T-47D breast -18.3% | BT-549 breast -31.5% | MDA-MB-435 melanoma -90% | SW-620 colon -5.42% | MCF7 breast -46.1% | HCT-116 colon -40.8% | HCC-2998 colon -41.9% | KM12 colon -31.8%

CCOC(=O)N1CCN(CCCCOc2ccc(C(C)(C)CC)cc2)CC1
inactive: T-47D breast 79.7% | BT-549 breast 82.3% | MDA-MB-435 melanoma 105% | SW-620 colon 101% | MCF7 breast 103% | HCT-116 colon 70.8% | HCC-2998 colon 107% | KM12 colon 95.6%

O=C(N/N=C\c1ccccc1O)C1CC1
inactive: T-47D breast 86.8% | BT-549 breast 112% | MDA-MB-435 melanoma 112% | SW-620 colon 108% | MCF7 breast 102% | HCT-116 colon 107% | HCC-2998 colon 103% | KM12 colon 100%

Cc1nnc2nc(N)[nH]n2c1=O
inactive: T-47D breast 96.1% | BT-549 breast 99.6% | MDA-MB-435 melanoma 113% | SW-620 colon 107% | MCF7 breast 97.9% | HCT-116 colon 101% | HCC-2998 colon 102% | KM12 colon 96%

CN(C)CCCCC(C(=O)CBr)(c1ccccc1)c1ccccc1
active: T-47D breast -54.2% | SW-620 colon -49.7% | MCF7 breast 3.55% | HCT-116 colon -60.1%
inactive: BT-549 breast 24.3% | MDA-MB-435 melanoma 36.3% | HCC-2998 colon 71.7% | KM12 colon 68.8%

Cc1cc(C)n(Cc2cc(C(C)(C)C)cc(C(C)(C)C)c2)c(=O)c1C#N
inactive: T-47D breast 79.3% | BT-549 breast 88.5% | MDA-MB-435 melanoma 102% | SW-620 colon 101% | MCF7 breast 88.4% | HCT-116 colon 79.3% | HCC-2998 colon 116% | KM12 colon 97.5%

N#CC1=C(N)Oc2c(sc3c(F)cccc23)C1c1ccc(Cl)cc1 (stereo unspecified)
inactive: T-47D breast 33.2% | BT-549 breast 19.4% | SW-620 colon 26.9% | MCF7 breast 14.8% | HCT-116 colon 14.4% | HCC-2998 colon 87.7% | KM12 colon 33.9%
active: MDA-MB-435 melanoma -32%

CC1(C)NC2=C(C(Nc3cccnc3)N1)C(c1ccc([N+](=O)[O-])cc1)C(C(=O)c1ccc(N=[N+]=[N-])cc1)O2 (stereo unspecified)
inactive: T-47D breast 102% | BT-549 breast 99.7% | MDA-MB-435 melanoma 105% | SW-620 colon 104% | MCF7 breast 97.5% | HCT-116 colon 104% | HCC-2998 colon 110% | KM12 colon 105%

Cn1c2ccccc2c2c3c(c4c5cccnc5[nH]c4c21)C(=O)N(O)C3=O
inactive: T-47D breast 16.4% | BT-549 breast 44.6% | MDA-MB-435 melanoma 64.3% | SW-620 colon 45.4% | MCF7 breast 12.9% | HCT-116 colon 36.3% | HCC-2998 colon 54.4% | KM12 colon 65.9%

N#Cc1cnc2cc(OC[C@@H](O)CO)c(NC(=O)C3CCCC3)cc2c1Nc1ccc(OCc2cccc(F)c2)c(Cl)c1
inactive: MDA-MB-435 melanoma 20.3% | SW-620 colon 15.8% | KM12 colon 45%
active: T-47D breast -15.1% | BT-549 breast -72.8% | MCF7 breast -68.1% | HCT-116 colon -32.2% | HCC-2998 colon -65.2%

O=C1c2cc3c(cc2-c2c1c1ccc(F)cc1c(=O)n2CCCN1CCOCC1)OCO3
inactive: T-47D breast 28.4% | BT-549 breast 47.5% | MDA-MB-435 melanoma 65.6% | SW-620 colon 48.8% | MCF7 breast 13.5% | HCT-116 colon 45.2% | HCC-2998 colon 77.8% | KM12 colon 69.8%

COc1cc(-c2cc3ncccc3c3[nH]c(=O)c4cccnc4c23)cc(OC)c1OC
inactive: T-47D breast 37.5% | BT-549 breast 49.1% | SW-620 colon 32.9% | MCF7 breast 17.3% | HCT-116 colon 17.8% | HCC-2998 colon 48.5% | KM12 colon 30.7%
active: MDA-MB-435 melanoma -26.2%

COc1cccc(-c2nn(-c3ccccc3)cc2-c2ccnc(NCCCNS(=O)(=O)c3cccc(F)c3)c2)c1
active: T-47D breast -1.01%
inactive: BT-549 breast 24.3% | MDA-MB-435 melanoma 22.4% | SW-620 colon 39.9% | MCF7 breast 16% | HCT-116 colon 18.4% | HCC-2998 colon 11.7% | KM12 colon 24.5%

Fc1ccc(Nc2nnc(-c3ccc(Cl)cc3)o2)cc1
inactive: T-47D breast 66.2% | BT-549 breast 99% | MDA-MB-435 melanoma 111% | SW-620 colon 105% | MCF7 breast 75.4% | HCT-116 colon 85.1% | HCC-2998 colon 98.9% | KM12 colon 97.8%

COc1ccc2c3c(c4ccccc4cc13)C(=O)N(CCN(C)CCN)C2=O
active: T-47D breast 6.79% | MDA-MB-435 melanoma -92.6% | SW-620 colon -66.5% | MCF7 breast -88.2% | HCT-116 colon -94.8% | HCC-2998 colon -80.2% | KM12 colon -68.6%
inactive: BT-549 breast 26.1%

Cc1cc(N(CCCNc2ccnc3cc(Cl)ccc23)Cc2ccco2)nc(N2CCOCC2)n1
inactive: T-47D breast 88.5% | BT-549 breast 58.4% | MDA-MB-435 melanoma 62.9% | SW-620 colon 63.3% | MCF7 breast 63.4% | HCT-116 colon 43.8% | HCC-2998 colon 87.4% | KM12 colon 79.3%

CCC(CC)C(=O)OC(C)COc1ccc(C(C)(C)C)cc1 (stereo unspecified)
inactive: T-47D breast 113% | BT-549 breast 109% | MDA-MB-435 melanoma 105% | SW-620 colon 106% | MCF7 breast 101% | HCT-116 colon 90.7% | HCC-2998 colon 101% | KM12 colon 102%

Cn1cnc2c1c(=O)n(CCC(=O)Nc1ccc(F)cc1)c(=O)n2C
inactive: T-47D breast 89.7% | BT-549 breast 91.1% | MDA-MB-435 melanoma 108% | SW-620 colon 107% | MCF7 breast 101% | HCT-116 colon 86.5% | HCC-2998 colon 108% | KM12 colon 102%

O=C1CCN2C(=O)Nc3ccccc3C2C1 (stereo unspecified)
inactive: T-47D breast 100% | BT-549 breast 109% | MDA-MB-435 melanoma 97.5% | SW-620 colon 99.8% | MCF7 breast 95.3% | HCT-116 colon 98.6% | HCC-2998 colon 100% | KM12 colon 106%

O=C(NCN1C(=O)c2cccc3cccc(c23)C1=O)N1CCC(Cc2ccccc2)CC1
inactive: T-47D breast 88% | BT-549 breast 98.4% | MDA-MB-435 melanoma 104% | SW-620 colon 100% | MCF7 breast 87.5% | HCT-116 colon 87% | HCC-2998 colon 109% | KM12 colon 99.4%

N#CC1c2ccccc2-c2ccccc2N1C(=O)c1ccccc1 (stereo unspecified)
inactive: T-47D breast 73.7% | BT-549 breast 21.5% | SW-620 colon 27.3% | MCF7 breast 22.3%
active: MDA-MB-435 melanoma -13.6% | HCT-116 colon 6.83% | HCC-2998 colon -46.1% | KM12 colon 5.94%

CC(C)c1cc(C(=O)O)c(O)c(C(C)C)c1.CC(C)c1cc(C(=O)O)c(O)c(C(C)C)c1.[Mn]
inactive: T-47D breast 82% | BT-549 breast 91.2% | MDA-MB-435 melanoma 108% | SW-620 colon 106% | MCF7 breast 104% | HCT-116 colon 103% | HCC-2998 colon 134% | KM12 colon 98.1%

Cc1ccc(Nc2c(C(N)=O)cnc3ccc(S(=O)(=O)Nc4cc(C)on4)cc23)cc1
inactive: T-47D breast 92.7% | BT-549 breast 105% | MDA-MB-435 melanoma 103% | SW-620 colon 105% | MCF7 breast 93.9% | HCT-116 colon 94% | HCC-2998 colon 107% | KM12 colon 103%

CCCCC/C(=C\c1ccccc1)C1OC(C)C(C)O1 (stereo unspecified)
inactive: T-47D breast 94.4% | BT-549 breast 95.7% | MDA-MB-435 melanoma 105% | SW-620 colon 103% | MCF7 breast 102% | HCT-116 colon 81.7% | HCC-2998 colon 102% | KM12 colon 98.8%

CCCCCCCC(=O)SCC/C=C/[C@@H]1CC(=O)NCc2cccc(n2)CN(Cc2ccc(Cl)cc2)CC(=O)N[C@@H](C(C)C)C(=O)O1
active: MDA-MB-435 melanoma 6.92% | MCF7 breast 9.09% | HCT-116 colon -1.93% | HCC-2998 colon -24.2% | KM12 colon 5.69%
inactive: T-47D breast 30.9% | BT-549 breast 38.8% | SW-620 colon 16.7%

O=c1c(CNc2ccc(S(=O)(=O)Nc3ncccn3)cc2)coc2ccccc12
inactive: T-47D breast 81.1% | BT-549 breast 93.6% | MDA-MB-435 melanoma 119% | SW-620 colon 98.4% | MCF7 breast 86.1% | HCT-116 colon 91.3% | HCC-2998 colon 101% | KM12 colon 115%

Cc1ccc(N(CC(=O)Nc2ccc(S(=O)(=O)N3CCC(N4CCCC4)CC3)cc2)S(=O)(=O)c2ccc(Cl)cc2)cc1
inactive: BT-549 breast 74.1% | MCF7 breast 14.2% | KM12 colon 24.5%
active: T-47D breast -37.2% | MDA-MB-435 melanoma -87.6% | SW-620 colon -46.8% | HCT-116 colon -70.5% | HCC-2998 colon -48.9%

N#CCCCCCn1c2ccccc2c2c3[nH]c(=O)[nH]c(=O)c3c3c4ccccc4n(CCCCCC#N)c3c21
inactive: T-47D breast 22.9% | BT-549 breast 32% | MDA-MB-435 melanoma 36.8% | SW-620 colon 61.4% | MCF7 breast 45.3% | HCT-116 colon 28.2% | HCC-2998 colon 53.8% | KM12 colon 23.8%

O=S(=O)(NCCNc1cc(-c2cn(-c3ccccc3)nc2-c2cccc(O)c2)ccn1)c1ccc(Br)cc1
inactive: T-47D breast 10.5% | BT-549 breast 45.6% | MDA-MB-435 melanoma 22.4% | SW-620 colon 32.4% | MCF7 breast 13% | HCT-116 colon 24% | KM12 colon 17.3%
active: HCC-2998 colon -61.8%
